From PubChem BioAssay
In the library only some 8.1% were active in any assay of this set; here they are far more common.
SW480 rereplic: DNA re-replication induction in SW480 cells; AID 624297; SW480 DNA re-replication, Hoechst DNA content imaging, 48 h; Potency, µM (highest dose often 46.1 µM), inactives show top-dose re-replication activation, hits mostly activators; 340,000 compounds, 1.8% hits; further: % of control where 0% means no effect; nearly all actives have a fitted effect of over 55% in size
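SW480 cells exposed to compounds for 48 hr at 37 C, 5% CO2, then Hoechst-stained 40 min. Nuclear DNA content imaged by fluorescence scanning (405 nm excitation, 500-530 nm emission); re-replication scored as increased high-intensity nuclei.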
KB-V1 MDR tox: KB-V1 MDR subline cytotoxicity. KB-V1 MDR cells viability, CellTiter-Glo, 72 h. 400,000 compounds, 3.4% hits. Potency, µM (series often up to 46.1 µM), hits mostly cytotoxic; further: on the % scale 0 is the no-effect control and ±100 the full control effect; nearly all actives have a fitted effect of over 60% in size
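In this primary screen, KB-V1 cells overexpressing P-gp are incubated with library compounds (lowest to highest concentration) for 72 h at 37 degrees C before a luminescent ATP viability read.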
KB-3-1 cytotox: kills parental KB-3-1 adenocarcinoma cells | Potency, µM (series often up to 46.1 µM), actives largely listed as cytotoxic | 400,000 compounds, 1.4% hits | AID 1347075 | KB-3-1 viability, CellTiter-Glo ATP luminescence, 72 h; further: on the % scale 0 is the no-effect control and ±100 the full control effect; nearly all actives have a fitted effect of over 60% in size
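72 h, 37 °C compound treatment of KB-3-1 parental cells; CellTiter-Glo added, 10 min, luminescence read. Data corrected against DMSO-only plates and normalized before curve fitting.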
MCF10A rerep: DNA re-replication induction in MCF 10a cells. 350,000 compounds, 2.9% hits. AID 624296. MCF 10A DNA re-replication, Hoechst nuclear intensity, 48 h. Potency, µM (doses to about 46.1 µM), inactives show at the top dose activity, positive = re-replication, most hits filed as activators; further: % of control where 0% means no effect; nearly all actives have a fitted effect of over 50% in size
ELG1 repair inh: blocks ELG1-dependent DNA repair in HEK293T cells; HEK293T ELG1-luciferase reporter, luminescence, 16 h; DNA damage induced by 5-fluorouridine; Potency, µM (titrated, usually from 46.1 µM), for inactives: at the top dose activity change, negative = inhibition, hits mostly inhibitors; 330,000 compounds, 2.3% hits; further: on the % scale 0 is the no-effect control and ±100 the full control effect; nearly all actives have a fitted effect of over 55% in size
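Cells (2,000 per well) received 5-fluorouridine plus test compound or DMSO and were incubated 16 hr at 37 °C, 5% CO2. Luciferase activity was read by luminescence 30 min after ONE-Glo addition; signal suppression marked inhibition of damage-induced ELG1 function.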
Starred values were filed as active, the others as inactive; i = inactive; ? = inconclusive; / = no result shown. The call rests on the fitted dose curve; in most records, active means well fitted curve in the direction sought with a large enough effect; inconclusive means small, poorly fitted or top-dose-only effect, or another doubt; inactive means no such curve, though single readings can be large; an effect the other way counts as inactive or inconclusive. Potency means the concentration at half of the fitted maximal effect.

SMILES	SW480 rereplic	KB-V1 MDR tox	KB-3-1 cytotox	MCF10A rerep	ELG1 repair inh
COc1ccc(NC(=O)C(Cc2ccccc2)n2cccc2)cc1 (stereo not drawn)	-7%	i	i	-14%	-11%
CCC1(c2ccc(Cl)cc2)NC(=O)N(CC(=O)NCc2ccc(F)cc2)C1=O (stereo not drawn)	3%	?	i	6%	-10%
COc1ccccc1-c1cc(C(=O)NCc2ccc(F)cc2)no1	14%	16µM*	i	?	3%
NC(=O)c1c(NC(=O)c2ccc([N+](=O)[O-])o2)sc2c1CCCC2	1.5µM*	?	16µM*	2.6µM*	-7%
CCSc1nnc(Cn2c(=O)sc3ccccc32)n1C	-2%	i	i	-3%	1%
C=C1C=C(C(F)F)n2ncc(C(=O)NCc3ccc(OC)cc3)c2N1	/	i	i	/	/
COc1ccc2nc(NC(=O)c3ccc(NS(=O)(=O)c4cccs4)cc3)sc2c1	-1%	i	i	?	?
Cc1ccc(S(=O)(=O)NNC(=O)c2cc(C)c(C)cc2N)cc1	0%	16µM*	i	14%	/
CCOC(=O)CNC(=O)C12CC3CC(CC(C3)C1)C2	-7%	i	i	1%	-13%
N#CCSc1ncnc2ccccc12	?	i	i	?	23µM*
O=C(CSc1nnc(Cc2ccccc2)o1)NCc1ccco1	-11%	i	i	0%	-1%
Cc1cc(C)c(C)c(OCC(=O)O/N=C(\N)c2ccncc2)c1	12%	i	i	?	-2%
CN1CCN(S(=O)(=O)c2cccc(C(=O)Nc3nc(-c4ccccc4)cs3)c2)CC1	5%	3.3µM*	?	?	?
CCOC(=O)c1ccc(NC(=O)Nc2ccn(C)n2)cc1	15%	16µM*	i	6%	25%
COc1cc(C2C3=C(Nc4ncnn42)c2ccccc2CC3)cc(OC)c1OC (stereo not drawn)	0.82µM*	0.65µM*	0.29µM*	?	3%
Cc1cc(NC(=O)c2ccc(NC(=O)c3cccs3)cc2)no1	-7%	15µM*	i	1%	?
Cc1ncc(CO)c(/C=N/NC(=O)c2cc3c(s2)CCCC3)c1O	-8%	?	?	?	3.3µM*
COc1ccc(-c2nc(C)c(CCNS(=O)(=O)c3cc(C)c(C)cc3C)s2)cc1	/	18µM*	?	/	/
COc1cc(C=NNC(=O)c2ccccc2NS(=O)(=O)c2cccs2)cc(OC)c1O	-7%	i	i	-8%	6%
CC1CCCCN1C(=O)CSc1ccc(-c2ccc(F)cc2)nn1 (stereo not drawn)	-3%	12µM*	i	-1%	24%
CN(C)c1ccc(/C=C/c2c3c(nc4ccccc24)CCCC3)cc1	/	i	i	/	/
CCc1cccc(NS(=O)(=O)c2ccc3c(c2)oc(=O)n3C)c1	-6%	4.6µM*	?	6%	-5%
Cc1cccc(N=CC=C2OC(C)(C)C(C)(C)O2)c1	21µM*	i	i	?	?
COc1ccc(NS(=O)(=O)c2ccc(O)c(NC(=O)c3ccc(S(=O)(=O)N4CCCCCC4)cc3)c2)cc1	-2%	i	i	?	-17%
Cc1cc(Cl)ccc1NC(=S)NCc1ccco1	-4%	21µM*	i	0%	-12%
SMILES	SW480 rereplic	KB-V1 MDR tox	KB-3-1 cytotox	MCF10A rerep	ELG1 repair inh
CCc1ccc(Nc2ncc3c(n2)CC(c2ccc(OC)cc2)CC3=O)cc1 (stereo not drawn)	21µM*	i	?	18µM*	-9%
Cc1cccc(Cn2c(=O)n(-c3ccc(CC(=O)NCc4ccco4)cc3)c(=O)c3sccc32)c1	?	?	23µM*	?	?
COc1cc(NC(=O)c2ccc(-c3cn[nH]c3)c3ccoc23)cc(OC)c1OC	/	i	i	/	/
COc1ccc(N2CCN(CCNC(=O)c3ccc4c(c3)[nH]c(=S)n3c5ccccc5nc43)CC2)cc1	7.3µM*	i	i	13%	?
N#CC1=C(N)NC(SCc2ccccc2)=C(C#N)C12CCCC2	?	?	?	18µM*	?
O=C(CNCC1CCCCC1)Nc1ccc(N2CCCCC2)cc1	/	/	/	/	4%
CC(=O)Nc1cccc(-c2cc(NC=O)c3ncc(-c4ccc(C(C)=O)cc4)n3c2)c1	/	i	i	/	/
O=C(Nc1ccccc1)Nc1nnc(CSCc2ccccc2Cl)s1	/	?	i	15µM*	?
CCCn1nc(C(=O)NCc2ccc3c(c2)OCO3)c2ccccc2c1=O	2%	?	i	8%	?
CC(=O)Nc1ccc(CNc2nc3cc(-c4ccsc4)sc3c(=O)n2C)cc1	/	23µM*	?	/	/
CSc1ccc(/C=N/Nc2ccc(Cl)c(C(=O)O)c2)cc1	-1%	i	i	-3%	?
CCOC(=O)C1CCCN(Cc2cc(=O)oc3cc(C)c(C(C)C)cc23)C1 (stereo not drawn)	-3%	?	i	?	?
CCOC(=O)C(=O)Nc1cc(C)nn1-c1nc2ccccc2[nH]1	-3%	i	i	-5%	?
Cc1cccc(-n2c3nc(=O)[nH]c(=O)c-3cc3cc([N+](=O)[O-])ccc32)c1	?	16µM*	?	?	-23%
O=C(Cc1ccccc1)NC(c1ccco1)c1cc(Cl)c2cccnc2c1O (stereo not drawn)	/	i	i	/	/
O=C(c1cc(-c2cccc(Br)c2)nc2ccccc12)N1CCCC1	17%	i	i	-15%	-16%
CCCN(CC1CC1)C(=O)CSc1nnc(-c2cc(-c3cccs3)nc3ccccc23)o1	1%	i	i	-7%	9.2µM*
CCN(CC)c1ccc(NC(=O)c2cnc3ccccn3c2=O)c(C)c1	3%	3.7µM*	i	?	-3%
CCCCNC(=O)c1cc2nc(-c3ccc(OC)cc3)cc(C(F)(F)F)n2n1	/	i	i	/	/
COc1ccc(-c2onc3ccc(C(=O)/C=C/N(C)C)cc23)cc1	16µM*	?	?	18µM*	-11%
COc1cc2nc(Cl)nc(N3CCN(C)CC3)c2cc1OC	/	/	/	/	6%
O=C(N/N=C/c1cc([N+](=O)[O-])ccc1Cl)c1cnccn1	5.2µM*	i	2.6µM*	?	12%
Cc1cc(OCCn2cc(C(=O)c3ccco3)c3ccccc32)ccc1Cl	/	i	i	/	/
COc1ccc(/C=C2\SC(=Nc3ccccc3OC)NC2=O)cc1	?	?	?	3.3µM*	-21%
CC(=O)Nc1c(C(=O)Nc2ccc3c(c2)OCO3)oc2ccccc12	-5%	i	i	-5%	?
Cc1cccc(N2C(=O)C=CC2=O)c1	?	i	i	21µM*	/
